Bioassay records from PubChem BioAssay.
Compounds with a hit are over-represented: about 4.2% of the library has one in this group of screens.
TRPV1 agonist: human TRPV1 agonism | Q8NER1 | TRPV1-expressing cells, Fluo-8 calcium influx, agonist mode | activation, % at 8.33 µM | 320,000 tested, 0.19% active | AID 540275; in the data active = activation above about 80%; inconclusive = between about 30% and that limit; also: 0% is about no effect
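TRPV1-expressing cells were cultured overnight at 35.5C and loaded with Fluo-8 calcium dye for 40 to 90 min at room temperature. After a 10 s baseline, compound was added and calcium influx was read kinetically for 3 min (ex 480/em 520 nm).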
D1 potentiator: enhances dopamine response at the human D1 receptor; P21728; HEK293 TREx D1 cells, calcium flux, dopamine EC20 potentiation; potentiation, % at 10 µM; 360,000 tested, 0.036% active; in the data active = potentiation above about 30%; also: 0% is about no effect
Target sequence (P21728 whole entry, looked up): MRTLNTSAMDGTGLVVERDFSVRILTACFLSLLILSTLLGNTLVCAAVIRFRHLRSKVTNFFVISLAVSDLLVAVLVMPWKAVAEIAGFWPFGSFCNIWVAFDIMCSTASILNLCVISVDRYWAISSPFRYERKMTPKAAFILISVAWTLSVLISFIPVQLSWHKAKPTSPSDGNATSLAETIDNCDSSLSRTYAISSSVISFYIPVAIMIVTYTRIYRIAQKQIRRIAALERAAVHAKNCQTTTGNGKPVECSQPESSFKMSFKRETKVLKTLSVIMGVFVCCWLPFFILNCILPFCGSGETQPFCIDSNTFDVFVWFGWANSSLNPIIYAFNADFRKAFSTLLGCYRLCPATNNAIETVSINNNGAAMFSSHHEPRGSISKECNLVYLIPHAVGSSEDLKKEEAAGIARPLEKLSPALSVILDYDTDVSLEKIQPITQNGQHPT
D1 antag: human D1 dopamine receptor antagonism; P21728; HEK293 TREx D1 cells, calcium flux, dopamine EC80; active compounds read low; activity change, negative = inhibition, % at 10 µM; 360,000 tested, 3.2% active; AID 504652; in the data active = activity change below about -30%; also: % is scaled to controls: 0 for no effect and ±100 for the full control effect
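Tetracycline-induced HEK293 T-REx cells with force-coupled D1 receptor were loaded with a no-wash calcium dye. Compound was added after a 10 s baseline and read kinetically for 180 s; EC80 dopamine was then added and calcium flux followed another 180 s.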
TRPV1 potentiator: potentiators of human vanilloid receptor 1 (TRPV1); 320,000 tested, 0.02% active; potentiation, % at 8.33 µM; TRPV1-expressing cells, Fluo-8 calcium influx, capsaicin EC20 potentiation; AID 540277; in the data active = potentiation above about 80%; inconclusive = between about 30% and that limit; also: 0% is about no effect
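Cells expressing TRPV1 were dye-loaded with Fluo-8 and read kinetically: 10 s baseline, 3 min after compound (agonist portion), then 2 min after EC20 capsaicin (allosteric enhancer portion). Calcium-bound dye fluorescence at 480/520 nm.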
D1 agonist: agonists of human D1 dopamine receptor. P21728. HEK293 T-REx D1 cells, calcium flux, agonist mode. activation, % at 2 µM. 360,000 tested, 1% active. AID 504660; in the data active = activation above about 30%; also: 0% is about no effect
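Inducible HEK293 T-REx D1 cells, force-coupled to calcium signalling, were plated at 4000 cells/well with tetracycline and held overnight at 30 C. After no-wash calcium dye loading, compound-evoked calcium rise over 180 s flagged agonists.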
* = called active by the depositor; ? = inconclusive; . = not tested or not shown.

SMILES	TRPV1 agonist	D1 potentiator	D1 antag	TRPV1 potentiator	D1 agonist
CN1CCN(c2ccc(NC(=O)c3ccc4ccccc4c3)cc2)CC1	?	-16	-71*	-16	10
O=C(COC(=O)C1CCN(c2ccc(C(F)(F)F)cn2)CC1)Nc1ccc(Cl)cn1	2	-18	-59*	-41	9
CCOc1ccc(CCNC(=O)CCc2c(C)nc3cc(-c4ccccc4OC)nn3c2C)cc1	.	-2	-4	.	3
CN1CCN(C(CNC(=O)C(=O)Nc2ccccc2C#N)c2ccc3c(c2)OCO3)CC1 (stereo not given)	.	-3	0	.	2
COc1cc(OC)c(OC)cc1/C=C/c1cc(C(=O)O)c2ccccc2n1	6	-3	12	-10	4
CCOc1cc(CNCCO)cc(Br)c1OCc1cccs1	23	-2	0	-13	34*
CC(NC(=O)Nc1ccc([N+](=O)[O-])cc1)C(c1cccs1)N1CCCC1 (stereo not given)	26	17	159	-23	175*
COc1ccc(NC(=O)C(NS(=O)(=O)c2cccc3nsnc23)C(C)C)cc1 (stereo not given)	.	2	9	.	-1
Cc1ccc(C(C)C)c(OCC(=O)NCC2(N3CCOCC3)CCCCC2)c1	.	2	-10	.	0
Cc1ccccc1CNCCSc1nnnn1-c1ccccc1	.	8	2	.	13
CN(C)S(=O)(=O)Oc1ccsc1C(=O)Nc1ccc(Cl)c(Cl)c1	4	-7	-55*	5	36*
CN(C)CCNc1ncnc2c1cnn2-c1ccc(Cl)cc1	3	.	0	4	33*
CC(=O)Nc1ccc(NC(=O)COC(=O)/C=C/c2ccc3c(c2)OCO3)cc1	0	.	15	6	4
COc1ccc2oc(C(=O)N3CCN(C(=O)c4ccco4)CC3)c(C)c2c1	?	-14	-36*	1	3
Cc1cc(Cl)ccc1OCCCC(=O)N1CCN(C)CC1	?	-10	-1	-27	3
O=C(N/N=C/c1ccc([N+](=O)[O-])o1)C(=O)Nc1ccc(C(=O)O)cc1	.	5	-3	.	2
Cc1c(Cl)cccc1NC(=O)Cn1c(=O)n(Cc2ccco2)c(=O)c2oc3ccccc3c21	.	-4	-4	.	0
N#Cc1ccc(-c2csc(NC(=O)C3CC3)n2)cc1	.	-7	-12	.	0
COC(=O)c1ccc(Sc2ccccn2)c([N+](=O)[O-])c1	-5	-9	-34*	19	1
Cc1ccc(C)c(N2CCN(C(=O)c3cc4c(=O)n(Cc5ccco5)ccc4nc3C)CC2)c1	.	-3	4	.	0
Cc1cccc2cc(CN(Cc3ccco3)C(=O)c3ccncc3)c(=O)[nH]c12	-1	2	-70*	18	1
CCOc1ccccc1NC(=O)CSc1nnc2[nH]c(=O)cc(C)n12	.	-1	.	.	0
Cc1cccc(C)c1NC1=C(Cl)C(=O)OC1OC(=O)c1ccccc1 (stereo not given)	1	-1	-48*	26	-1
COc1ccc(-c2noc(Cn3c(=O)c4ccccc4n(CC(=O)Nc4cccc(C(F)(F)F)c4)c3=O)n2)cc1	.	-1	-7	.	3
COc1cc(/C=C2\SC(=S)N(Nc3ncc(C(F)(F)F)cc3Cl)C2=O)ccc1O	10	-1	9	?	97*
SMILES	TRPV1 agonist	D1 potentiator	D1 antag	TRPV1 potentiator	D1 agonist
COc1cccc(N2C(N)=NC(N)=NC2(C)C)c1	-3	0	-54*	-4	0
Cc1cccc(N2CCN(CCNC(=O)C3COc4ccccc4C3)CC2)c1C (stereo not given)	.	-4	-51*	.	18
CN(C1CCCCC1)S(=O)(=O)c1ccc(C(=O)Nc2sc3c(c2C(N)=O)CC(C)(C)NC3(C)C)cc1	-1	7	0	9	28
O=C(N=C1SCC(=O)N1c1ccccc1Cl)c1ccco1	-2	-13	-33*	21	7
Cc1ccc(S(=O)(=O)N2CCOCC2)cc1NC(=O)CSc1ccc(Cl)cc1	22	-6	-6	-18	2
COc1ccc(N2C(N)=NC(N)=NC2(C)C)cc1	-3	0	-3	20	1
Cc1[nH]cnc1CSCc1ccc(Cl)cc1	-5	-9	-4	9	36*
CSc1ccc(CNc2nc3ccccc3n3cnnc23)cc1	9	8	28	-4	3
O=[N+]([O-])c1ccc(N=Nc2c(Cl)cc(O)cc2Cl)cc1	4	-13	-46*	-30	21
S=C(Nc1ccc(Cc2ccncc2)cc1)Nc1cccc(Cl)c1	3	-5	-32*	4	5
Cc1csc(NC(=O)c2ccc(OCC3CCCO3)cc2)n1 (stereo not given)	17	-7	-59*	-1	14
COC(=O)c1cn[nH]c1N	2	-10	-30*	-10	4
COc1ccccc1CNC(=O)c1oc2c(c1C)-c1nn(Cc3ccc(Cl)cc3)cc1CC2	.	0	0	.	1
CN1CCN(C(=O)C2(NC(=O)Nc3cccc(F)c3)CCCCC2)CC1	-2	-4	-30*	12	3
Cc1ccccc1OCC(O)CN1CCN(CCN2C(=O)c3cccc4cccc(c34)C2=O)CC1 (stereo not given)	1	-10	3	-3	-1
NS(=O)(=O)c1ccc(NCc2ccccc2OCc2ccc(F)cc2)cc1	1	-2	-28	?	6
CCOc1cc2sc(N3CCC(C(=O)Nc4ccc(C)cc4)CC3)nc2cc1Br	-2	-4	-58*	-8	1
C=CCn1c(SCc2cccc(C#N)c2)nnc1-c1ccccc1O	3	9	2	22	4
COc1ccc(-n2c(=O)c3c4c(sc3n3c(SC(C)C)nnc23)COC(C(C)C)C4)cc1 (stereo not given)	.	-2	2	.	-1
Cc1cc(C)c(OCC(=O)Nc2ccccc2N2CCOCC2)c(C)c1	?	2	4	8	44*
CCOC(=O)C1CCCN(Cc2c(Cl)cccc2Cl)C1 (stereo not given)	9	-7	-36*	-8	2
Cn1cc(Br)c(-c2cccc(NC(=O)CCC(=O)O)c2)n1	-1	-4	-37*	-4	1
Cc1cc2nc3c(=O)n(C4CCCCC4)c(=O)[nH]c3nc2cc1N	?	-8	-24	-19	213*
Cn1cc(SCC(=O)Nc2ccc3c(c2)OCO3)c2ccccc21	?	.	-35*	-18	10
COc1ccc(-c2nc(CN3CCC(C(=O)NCCCN4CCN(c5ccccc5F)CC4)CC3)c(C)o2)cc1OC	.	-4	-10	.	0
Cc1ccc(CN2C(=O)CSC2c2ccc(F)cc2)cc1 (stereo not given)	30	4	-39*	9	6
O=C(c1ccc(NC(=S)NCc2ccc(Cl)cc2)cc1)N1CCCCC1	-5	0	-18	5	49*
CCCCNC(=O)CN1C(=O)COc2ccc(S(=O)(=O)N3CCCC3)cc21	.	1	1	.	1
CCCCCC(=O)N/N=C/c1cccs1	16	1	-47*	-19	-1
